High-throughput results deposited in PubChem BioAssay by National Center for Advancing Translational Sciences (NCATS).
SW480 rerep = A quantitative high throughput screen for small molecules that induce DNA re-replication in SW480 colon adenocarcinoma cells; SW480 DNA re-replication, Hoechst DNA content imaging, 48 h; Potency, µM (doses to about 46.1 µM), hits mostly activators; actives 1.8% (n = 340,000); AID 624297, 2012; note: nearly all actives have a fitted effect of over 55% in size
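Cells (250 per well) received 23 nL compound or DMSO by pin tool and were kept 48 hr at 37 C, 5% CO2. Nuclei were then stained with Hoechst for 40 min and scanned for DNA content.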
BCR signal inh = qHTS Assay to Find Inhibitors of Chronic Active B-Cell Receptor Signaling. ABC-DLBCL IkBa-CBG/CBR reporter, luminescence ratio, 4 h. Potency, µM (top dose mostly 46.1 µM), hits mostly inhibitors. actives 0.05% (n = 340,000). AID 493014, 2011; active = well fitted inhibition curve with a large enough effect in the signal ratio, with a control signal flat, not every such curve was filed as active; inconclusive = small, poorly fitted or top-dose-only effect, or effect the other way, or a change in a side signal; the % refers to the signal ratio
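Concentration-response series (up to 46 uM) were applied to TMD8 dual-reporter cells for 4 h at 37C with doxycycline. Green/red ratio, after filter-overlap correction, defined %Activity; red signal alone was normalised to basal cells and zero luminescence.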
MCF10A rerep = A quantitative high throughput screen for small molecules that induce DNA re-replication in MCF 10a normal breast cells; MCF 10A DNA re-replication, Hoechst nuclear intensity, 48 h; AID 624296, 2012; actives 2.9% (n = 350,000); Potency, µM (doses to about 46.1 µM), hits mostly activators; note: nearly all actives have a fitted effect of over 50% in size
DT40 TDP1 no CPT = qHTS for Inhibitors of human tyrosyl-DNA phosphodiesterase 1 (TDP1): qHTS in cells in absence of CPT | actives 15% (n = 420,000) | Potency, µM (titrated, usually from 46.2 µM), usual class: inhibitors | DT40 Tdp1-/- hTDP1 cells, no CPT, ATP luminescence, 48 h; note: nearly all actives have a fitted effect of over 55% in size
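Cells were dispensed at 400 per well, compounds added by pin tool, plates incubated ≥48 hr at 37 °C, then CellTiter-Glo added for 30 min at room temperature before luminescence reading. Line: DT40 Tdp1-/- complemented with hTDP1; camptothecin omitted.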
IL1B secr inh = qHTS for Inhibitors of Inflammasome Signaling: IL-1-beta AlphaLISA Primary Screen | activity change, % at 57.5 µM | actives 4.7% (n = 360,000) | THP-1 LPS/ATP IL-1B secretion, AlphaLISA, 16 h; active compounds read low; in the data active = activity change below about -50%; inconclusive = mostly about -30% to -49%
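THP-1 cells pretreated 1 hr with compounds (up to 57.5 uM final), then stimulated with LPS (250 ng/mL final) plus ATP (1.25 mM final); secreted IL-1B measured by AlphaLISA after 16 hr, decreased signal indicating inhibition.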
TDP1 cell CPT = qHTS for Inhibitors of human tyrosyl-DNA phosphodiesterase 1 (TDP1): qHTS in cells in presence of CPT; chicken DT40 Tdp1-/-;hTDP1 cells + 20 nM CPT, ATP luminescence, 48 h; Potency, µM (top dose mostly 46.2 µM), usual class: inhibitors; actives 12% (n = 420,000); AID 686979, 2013; note: nearly all actives have a fitted effect of over 55% in size
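Cell growth measured by CellTiter-Glo luminescence after a minimum 48 h, 37 C compound exposure with 20 nM CPT in Tdp1-knockout DT40 cells stably expressing hTDP1, seeded 400/well; qHTS titration format.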
Numbers stand for hits. This is a sample that favours compounds with a hit; in the whole collection about 19% have one here. Unless noted, calls come from the whole dose curve; as a rule, active = well fitted curve in the direction sought with a large enough effect; inconclusive = small, poorly fitted or top-dose-only effect, or another doubt; inactive = no such curve, though single readings can be large; an effect the other way counts as inactive or inconclusive.

CC(C)(C)C1=CC(O)(c2ccccc2)C=C(C(C)(C)C)C1=O was read as SW480 rerep inactive, BCR signal inh inconclusive, MCF10A rerep 5.2µM, DT40 TDP1 no CPT inconclusive, IL1B secr inh inactive and TDP1 cell CPT inconclusive.
For Cc1c(C(=O)N2CCC(C(=O)Nc3ccc(F)c(Cl)c3)CC2)sc2nc[nH]c(=O)c12 the results were DT40 TDP1 no CPT inactive and TDP1 cell CPT inactive.
Screening COc1ccccc1-c1sc2ccccc2c1-c1ccc2c(c1)OCO2 returned SW480 rerep inactive, BCR signal inh inconclusive, MCF10A rerep inconclusive, DT40 TDP1 no CPT inconclusive, IL1B secr inh inactive and TDP1 cell CPT 23µM.
CCN(c1ccc(NC(=O)COC(=O)C(C)N=C2NS(=O)(=O)c3ccccc32)cc1)C(C)C (configuration not stated) was read as SW480 rerep inactive, BCR signal inh inactive, MCF10A rerep inactive, DT40 TDP1 no CPT inactive, IL1B secr inh inconclusive and TDP1 cell CPT inactive.
c1ccc(-c2ccc(-c3csc4ncnc(Sc5nnnn5-c5ccccc5)c34)cc2)cc1 was read as DT40 TDP1 no CPT 6.31µM and TDP1 cell CPT 7.08µM.
Screening Cc1ccccc1-c1nccc(NCCN2CCOCC2)n1 returned DT40 TDP1 no CPT inactive and TDP1 cell CPT inactive.
For Cc1cc(N2CCOCC2)ccc1/C=C1/SC(=O)NC1=O the results were SW480 rerep inactive, BCR signal inh inactive, MCF10A rerep inactive, DT40 TDP1 no CPT inconclusive, IL1B secr inh inactive and TDP1 cell CPT inactive.
O=C(CC1N=C2c3ccccc3N=C(SCc3cccc(F)c3)N2C1=O)NCc1cccs1 (configuration not stated) was read as BCR signal inh inactive, DT40 TDP1 no CPT inconclusive and TDP1 cell CPT inconclusive.
Screening O=C(NC1CCCCC1)N1CCNCC1 returned SW480 rerep inactive, BCR signal inh inactive, MCF10A rerep inconclusive, DT40 TDP1 no CPT inactive, IL1B secr inh inactive and TDP1 cell CPT inactive.
For COc1ccccc1NC(=O)C(C)OC(=O)/C(=C/c1ccccc1)NC(C)=O (configuration not stated) the results were SW480 rerep inactive, BCR signal inh inactive, MCF10A rerep inactive, DT40 TDP1 no CPT inactive, IL1B secr inh inactive and TDP1 cell CPT inactive.
For CCc1ccccc1NC(=O)C1=C(C)C(=O)OC12CCCCCC2 the results were DT40 TDP1 no CPT inactive and TDP1 cell CPT inconclusive.
COc1cccc(-c2ccc3ncnc(NCCc4c[nH]c5ccc(OC)cc45)c3c2)c1 was read as DT40 TDP1 no CPT 20.6µM and TDP1 cell CPT 23.1µM.
Screening Cc1ccc(S(=O)(=O)CCc2nnc(NC(=O)CCl)s2)cc1C returned SW480 rerep inconclusive, BCR signal inh inactive, MCF10A rerep inconclusive, DT40 TDP1 no CPT 13µM, IL1B secr inh -100 and TDP1 cell CPT 15µM.
For Cc1cc(=O)[nH]c(SCCOc2ccc3c(c2)CCC3)n1 the results were SW480 rerep 1.8µM, MCF10A rerep inconclusive, DT40 TDP1 no CPT inactive, IL1B secr inh inactive and TDP1 cell CPT inactive.
`COc1cc2c(cc1OC)C(COc1ccc([N+](=O)[O-])cc1)NCC2` (configuration not stated) gave SW480 rerep inactive, BCR signal inh inactive, MCF10A rerep inactive, DT40 TDP1 no CPT inactive, IL1B secr inh inactive and TDP1 cell CPT inactive.
For COC(=O)c1ccc(C(=O)N2CCCCCC2(C)C(=O)NC(C)C)cc1 (configuration not stated) the results were DT40 TDP1 no CPT inactive, IL1B secr inh inactive and TDP1 cell CPT inconclusive.
